# Experimental data reported in PubChem BioAssay.
# Activity calls are given as the source filed them.
# Assays:
# [1] = small molecules captured by biotinylated probe aFSTL3 – biochemical, small-molecule microarray, fluorescence 635/667, stem cell growth factor project, primary screen (AID 1064); settings: higher = more signal;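 also: measures binding of the biotinylated anti-FSTL3 antibody to printed compounds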
# [2] = binders from COS7 lysate, DM2A8 probe, primary screen, torsin A project, cell lysate, small-molecule microarray, fluorescence 635/667 (AID 1065); settings: higher = more signal, COS7 lysate expressing mutant human TOR1A
# [3] = small molecules captured by biotinylated probe aFGF2 – biochemical, small-molecule microarray, fluorescence 635/667, stem cell growth factor project, primary screen (AID 1067); settings: higher = more signal;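 also: measures binding of biotinylated aFGF2 protein to printed compounds on slides; z-score merges feature fluorescence and signal-to-noise across triplicate slides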
# [4] = small molecules captured by biotinylated probe aFGF10 – biochemical, small-molecule microarray, fluorescence 635/667, stem cell growth factor project, primary screen (AID 1071); settings: higher = more signal;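 also: score merges 667 nm spot intensity and signal to noise from triplicate slides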
# [5] = target: Neurogenic locus notch homolog protein 2 (Homo sapiens) (UniProt Q04721); experiment: small molecules binding Notch2 protein – biochemical, small-molecule microarray, 635 nm fluorescence, stem cell growth factors, primary screen (AID 1073); settings: higher = more signal
# [6] = target: Pro-neuregulin-1, membrane-bound isoform (Homo sapiens) (UniProt Q02297); experiment: small molecules binding neuregulin-1 protein – biochemical, small-molecule microarray, fluorescence 635/667, psychiatric disease protein project, primary screen (AID 1075); settings: NRG1 binding, 635 nm fluorescence, higher = more signal;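 also: score combines 667 nm spot fluorescence with signal to noise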
# [7] = test system: Neuregulin-1 EGF-like domain; experiment: small molecules binding NRG1 EGF domain – biochemical, small-molecule microarray, 635 nm fluorescence, primary screen (AID 1081); settings: higher = more signal;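 also: binding of the protein to compounds printed on small-molecule microarray slides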
# [8] = FRG1 expression reporter modulators in myotubes – cell-based, C2C12 myotubes, firefly/Renilla luciferase, luminescence, FRG1 inhibition for FSHD, primary screen (AID 1084); settings: FRG1 promoter luciferase, higher = more signal, called active from +8 up or from −8 down
# [9] = small molecules captured by biotinylated probe aFST – biochemical, small-molecule microarray, fluorescence 635/667, stem cell growth factor project, primary screen (AID 1086); settings: higher = more signal;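 also: score merges 667 nm fluorescence with signal-to-noise of each printed compound spot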
# [10] = binders of probe aHhip on microarray, primary screen, stem cell growth factor project, biochemical, small-molecule microarray, fluorescence 635/667 (AID 1087); settings: higher = more signal;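 also: score merges spot fluorescence at 667nm with spot signal to noise ratio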
# Sequence of Neurogenic locus notch homolog protein 2 (Homo sapiens) (Q04721 whole entry, looked up, canonical isoform): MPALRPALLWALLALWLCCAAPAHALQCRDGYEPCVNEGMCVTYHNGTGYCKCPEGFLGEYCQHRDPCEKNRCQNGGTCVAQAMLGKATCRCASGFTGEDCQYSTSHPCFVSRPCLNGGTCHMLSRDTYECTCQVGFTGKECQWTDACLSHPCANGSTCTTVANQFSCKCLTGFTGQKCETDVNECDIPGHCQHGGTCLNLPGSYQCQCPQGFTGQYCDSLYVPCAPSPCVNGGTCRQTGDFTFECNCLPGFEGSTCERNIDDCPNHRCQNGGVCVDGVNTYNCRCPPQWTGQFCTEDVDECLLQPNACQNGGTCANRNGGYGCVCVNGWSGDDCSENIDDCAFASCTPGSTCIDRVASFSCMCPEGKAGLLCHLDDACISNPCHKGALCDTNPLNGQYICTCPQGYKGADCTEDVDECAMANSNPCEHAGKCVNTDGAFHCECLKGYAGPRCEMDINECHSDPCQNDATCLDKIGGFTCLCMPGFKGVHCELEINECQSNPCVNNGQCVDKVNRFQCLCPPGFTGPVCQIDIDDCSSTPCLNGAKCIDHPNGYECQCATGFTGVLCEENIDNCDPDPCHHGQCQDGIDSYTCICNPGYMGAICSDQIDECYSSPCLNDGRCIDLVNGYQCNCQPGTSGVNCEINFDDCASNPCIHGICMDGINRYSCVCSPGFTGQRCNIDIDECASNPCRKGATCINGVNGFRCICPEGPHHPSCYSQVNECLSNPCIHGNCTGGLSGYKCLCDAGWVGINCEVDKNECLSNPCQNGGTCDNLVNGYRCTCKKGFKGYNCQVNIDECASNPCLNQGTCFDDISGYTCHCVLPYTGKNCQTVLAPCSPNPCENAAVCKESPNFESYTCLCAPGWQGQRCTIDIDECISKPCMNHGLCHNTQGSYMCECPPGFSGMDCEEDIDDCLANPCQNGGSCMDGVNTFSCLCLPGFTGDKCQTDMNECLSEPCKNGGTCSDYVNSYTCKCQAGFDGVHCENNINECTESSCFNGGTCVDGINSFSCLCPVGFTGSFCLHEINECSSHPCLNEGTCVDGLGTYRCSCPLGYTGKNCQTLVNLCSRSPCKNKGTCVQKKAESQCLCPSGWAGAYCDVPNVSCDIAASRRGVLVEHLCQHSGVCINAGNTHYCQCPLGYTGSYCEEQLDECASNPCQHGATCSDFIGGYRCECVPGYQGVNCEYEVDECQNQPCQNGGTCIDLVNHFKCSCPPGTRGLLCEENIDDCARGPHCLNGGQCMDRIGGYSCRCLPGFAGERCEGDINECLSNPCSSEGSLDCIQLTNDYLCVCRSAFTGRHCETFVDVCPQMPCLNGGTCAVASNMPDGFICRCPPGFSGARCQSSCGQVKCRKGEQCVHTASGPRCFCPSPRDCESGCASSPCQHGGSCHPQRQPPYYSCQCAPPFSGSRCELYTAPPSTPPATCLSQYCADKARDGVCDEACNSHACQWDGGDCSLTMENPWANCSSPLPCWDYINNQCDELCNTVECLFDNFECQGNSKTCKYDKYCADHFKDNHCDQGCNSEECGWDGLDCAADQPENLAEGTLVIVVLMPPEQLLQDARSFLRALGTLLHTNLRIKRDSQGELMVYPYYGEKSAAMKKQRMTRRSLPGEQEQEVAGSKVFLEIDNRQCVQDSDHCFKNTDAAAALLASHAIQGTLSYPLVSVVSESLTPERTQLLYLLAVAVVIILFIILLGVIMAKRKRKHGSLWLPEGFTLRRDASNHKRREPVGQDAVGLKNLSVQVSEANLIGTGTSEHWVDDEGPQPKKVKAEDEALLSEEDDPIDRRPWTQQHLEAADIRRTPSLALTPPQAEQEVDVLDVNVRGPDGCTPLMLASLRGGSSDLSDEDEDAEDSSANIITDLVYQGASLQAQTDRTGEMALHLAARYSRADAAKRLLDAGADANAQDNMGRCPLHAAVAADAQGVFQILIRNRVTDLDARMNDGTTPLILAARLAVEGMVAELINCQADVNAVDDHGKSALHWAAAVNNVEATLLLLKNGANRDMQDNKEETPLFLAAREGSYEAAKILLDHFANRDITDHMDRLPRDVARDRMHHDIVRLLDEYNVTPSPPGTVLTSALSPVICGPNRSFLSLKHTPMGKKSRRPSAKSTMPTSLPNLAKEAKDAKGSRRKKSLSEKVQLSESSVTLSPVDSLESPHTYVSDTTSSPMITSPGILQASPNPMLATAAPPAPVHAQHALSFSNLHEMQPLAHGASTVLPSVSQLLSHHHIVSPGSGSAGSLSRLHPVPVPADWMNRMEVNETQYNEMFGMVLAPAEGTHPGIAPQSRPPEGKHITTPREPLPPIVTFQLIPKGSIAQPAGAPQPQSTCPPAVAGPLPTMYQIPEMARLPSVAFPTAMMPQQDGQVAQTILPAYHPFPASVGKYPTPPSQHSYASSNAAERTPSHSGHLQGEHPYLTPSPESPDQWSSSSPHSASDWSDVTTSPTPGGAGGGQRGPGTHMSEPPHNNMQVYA
# Sequence of Pro-neuregulin-1, membrane-bound isoform (Homo sapiens) (Q02297 whole entry, looked up, the tested form may be a part, canonical isoform): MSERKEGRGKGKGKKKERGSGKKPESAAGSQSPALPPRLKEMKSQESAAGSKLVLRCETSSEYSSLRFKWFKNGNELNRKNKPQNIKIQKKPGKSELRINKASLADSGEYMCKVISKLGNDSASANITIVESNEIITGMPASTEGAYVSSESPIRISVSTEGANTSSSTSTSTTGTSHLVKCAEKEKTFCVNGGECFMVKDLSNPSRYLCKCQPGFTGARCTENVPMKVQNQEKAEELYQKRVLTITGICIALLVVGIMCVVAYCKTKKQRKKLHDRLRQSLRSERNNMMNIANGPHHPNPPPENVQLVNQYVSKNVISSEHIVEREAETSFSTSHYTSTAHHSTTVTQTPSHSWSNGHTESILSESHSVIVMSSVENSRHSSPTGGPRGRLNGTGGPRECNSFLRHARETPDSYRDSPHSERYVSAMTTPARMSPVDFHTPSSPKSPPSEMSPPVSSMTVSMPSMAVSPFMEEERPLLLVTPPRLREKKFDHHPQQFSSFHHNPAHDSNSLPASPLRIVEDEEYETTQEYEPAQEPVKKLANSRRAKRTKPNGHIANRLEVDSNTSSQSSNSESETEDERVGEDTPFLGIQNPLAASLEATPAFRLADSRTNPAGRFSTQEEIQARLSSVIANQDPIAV
SMILES,composite z-score [1],composite z-score [2],composite z-score [3],composite z-score [4],composite z-score [5],composite z-score [6],composite z-score [7],z-score [8],composite z-score [9],composite z-score [10]
O=C1[C@H]2[C@H]3[C@H](O)[C@H](O)CC(=NOCc4ccccc4)[C@@H]3CC[C@H]2C(=O)N1C[C@@H]1CCCO1,-0.278,-0.22,-0.116,-0.125,0.176,0.0461,-0.288,1.36 (inactive),0.271,-0.27
CCN1C(=O)[C@H]2[C@H]3[C@H](O)[C@H](O)CC(=NOCC(C)C)[C@@H]3CC[C@H]2C1=O,-0.596,0.217,-0.142,0.361,1.23,0.42,0.336,0.0163 (inactive),0.124,0.465
COC(=O)[C@@H]1CC[C@H](C)[C@@H](c2ccc(C)cc2)N1C(=O)c1ccc(C=NO[C@@H]2O[C@H](COC(C)=O)[C@@H](OC(C)=O)[C@H](OC(C)=O)[C@H]2OC(C)=O)cc1,-0.241,0.427,-0.0985,0.514,0.527,0.0818,0.319,0.861 (inactive),0.337,0.0749
COC(=O)CC=C[C@@H](C)[C@@H](C=NO[C@@H](C)c1cn([C@H](CO)Cc2ccccc2)nn1)OC,-0.446,1.68,-0.119,-0.0052,0.0576,-0.0718,-0.265,-0.839 (inactive),0.0066,-0.34
CSCC[C@@H]1NC(=O)CC=C[C@@H](C)COC(=O)[C@@H](C)COC1=O,-0.324,2.62,-0.144,-0.456,-0.239,-1.21,0.129,-0.371 (inactive),-0.485,-0.391
CC(C)CON=C1C[C@@H](O)[C@@H](O)[C@@H]2[C@@H]3C(=O)N(C4CCCCC4)C(=O)[C@@H]3CC[C@H]12,-0.475,0.6,-0.0383,0.848,1.14,0.936,0.743,-0.276 (inactive),0.272,-0.169
CCOC(=O)[C@H](Cc1ccccc1)NC(=O)CCC1CC(OC(=O)NCc2cccc3ccccc23)CC2(CCCC(COC(=O)NCc3cccc(C(F)(F)F)c3)O2)O1 (stereo not given in full),-0.223,-0.549,-0.0934,0.19,0.211,0.567,0.74,-1.05 (inactive),-0.143,-0.0645
Cc1ccc(S(=O)(=O)N[C@@H]2COC(=O)[C@@H](C)COC(=O)CC=C[C@H]2C)cc1,-0.305,0.155,-0.0777,0.259,0.672,-0.126,0.167,0.204 (inactive),0.045,0.251
CON=C[C@@H](NS(=O)(=O)c1ccc(C)cc1)[C@H](C)C=CCC(=O)OC,-0.303,0.0827,-0.125,-0.224,-0.98,-0.23,0.0812,0.494 (inactive),-0.371,-0.189
COc1ccc(O[C@H]2C=C[C@@H](c3ccccc3)O[C@@H]2COC(=O)CCC(C)=NOC[C@@H](O)[C@H]2O[C@@H]3OC(C)(C)O[C@@H]3[C@H]2O)cc1,-0.522,0.62,-0.102,0.497,0.624,0.0094,0.724,0.452 (inactive),0.659,-0.0994
COC(=O)CC=C[C@@H](C)[C@H](OCc1cccc(-c2ccccc2)c1)C1CCCCC1,-0.131,0.0473,-0.174,-0.208,0.813,0.654,0.359,1.38 (inactive),-0.48,0.189
CC(C)CON=C1C[C@@H](O)[C@@H](O)[C@@H]2[C@@H]3C(=O)N(Cc4ccc5c(c4)OCO5)C(=O)[C@@H]3CC[C@H]12,-0.504,-0.111,-0.149,0.715,0.392,1.01,1,-0.261 (inactive),0.0313,-0.0645
COC(=O)[C@@H]1CC[C@@H](C)[C@H](c2ccc(Br)cc2)N1,-0.364,-0.0471,-0.163,0.321,0.0422,-0.303,-0.356,-1.02 (inactive),-0.199,-0.184
Cc1ccc(S(=O)(=O)NC(CCc2ccccc2)CC(=O)C(C)(C)C)cc1 (stereo not given),-0.651,0.339,-0.228,0.711,0.747,0.132,0.459,-3.04 (inactive),0.195,-0.261
C[C@@H]1CC[C@H]2C(=O)O[C@@H](COc3ccc(C(C)(C)C)cc3)CN2[C@@H]1c1ccc(Br)cc1,-0.368,-0.257,-0.162,-0.249,-0.538,-0.0758,-0.976,1.03 (inactive),-0.217,-0.134
CC(CCN1CCCCc2nc(C)c(C)cc21)=NOC[C@@H](O)COCc1ccco1,-0.471,2.6,-0.242,0.0106,0.296,-1.03,0.298,-0.0255 (inactive),0.193,0.259
COC(=O)CC=C[C@@H](C)[C@@H](C=NO[C@@H]1O[C@H](COC(C)=O)[C@@H](OC(C)=O)[C@H](OC(C)=O)[C@H]1OC(C)=O)OC,-0.48,1.26,0.0167,-0.41,1.03,-0.617,-1.05,0.572 (inactive),0.354,0.189
